Experiment [1] in a line: Nuclear factor erythroid 2-related factor 2/antioxidant responsive element (Nrf2/ARE) small molecule agonists: qHTS cell viability counter screen in human keratinocytes (AID 1919968; active = well fitted curve in the direction sought with a large enough effect in the repeat runs; an effect the other way counts as inactive or inconclusive; also: nearly all actives have a fitted effect of over 55% in size; also: potency is read from the fitted curve at half-maximal effect). An outline of the steps: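 Parallel cytotoxicity read: KeratinoSens HaCaT cells, compound treatment 23 h, viability by CellTiter-Fluor fluorescence 1 h post-reagent.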
Experiment [2] is described as follows: Nuclear factor erythroid 2-related factor 2/antioxidant responsive element (Nrf2/ARE) small molecule agonists: luciferase reporter gene qHTS assay in human keratinocytes (AID 1919969; also: nearly all actives have a fitted effect of over 35% in size; also: potency is read from the fitted curve at half-maximal effect). (In general: Reporter assays use an easily measured gene product as a stand-in for the process of interest.)
For experiment [3], the target named is Gonadotropin-releasing hormone receptor (Homo sapiens) (UniProt P30968). Put plainly: Human gonadotropin-releasing hormone receptor (GnRHR) small molecule agonists, calcium flux assay in GnRHR-HEK293 cells (AID 1920063). Also: nearly all actives have a fitted effect of over 35% in size. An outline of the steps: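 Calcium flux, agonist mode, human GnRHR stably integrated in HEK293; dye 1 h at 37 C before compound; Ex/Em=480/540 kinetic read, 3 min; 15 concentrations, triplicate.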
Chain of Gonadotropin-releasing hormone receptor (Homo sapiens) (P30968 whole entry, looked up): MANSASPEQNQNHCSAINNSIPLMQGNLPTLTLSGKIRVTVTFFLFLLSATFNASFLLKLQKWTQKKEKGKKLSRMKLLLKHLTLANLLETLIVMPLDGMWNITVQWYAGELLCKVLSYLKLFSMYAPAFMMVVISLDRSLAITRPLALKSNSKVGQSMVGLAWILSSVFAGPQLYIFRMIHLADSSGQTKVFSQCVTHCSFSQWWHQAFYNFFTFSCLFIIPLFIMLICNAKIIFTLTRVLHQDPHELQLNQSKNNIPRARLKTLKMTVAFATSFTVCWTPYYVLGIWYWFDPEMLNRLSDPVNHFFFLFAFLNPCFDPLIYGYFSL
For orientation: A change in cytosolic calcium serves as a functional read-out for many receptors and channels.

Experiment [4] has as its target KiSS-1 receptor (Homo sapiens) (UniProt Q969F8). As to the kind of experiment: Human kisspeptin (KISS1R) small molecule agonists, calcium flux assay in KISS1R-HEK293 cells (AID 1920064; active = well fitted curve in the direction sought with a large enough effect in the repeat runs; an effect the other way counts as inactive or inconclusive). An outline of the steps: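 Triplicate 15-concentration series were applied to dye-loaded human KISS1R HEK293 cells, and agonist-evoked calcium fluorescence was captured for 3 min.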

The nature of experiment [5]: p53 small molecule agonists, cell-based qHTS assay with human liver microsomes (AID 1963577).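 Also: p53 response element beta-lactamase reporter cells with liver microsomes plus NADPH.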 An outline of the steps:
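Steps: plate p53RE-bla cells, incubate 5 h at 37 C; add compound in DMSO; add microsomes (0.5 mg/mL final) and NADPH (0.5 mg/mL final); incubate 16 h at 37 C; add LiveBLAzer, 2 h RT; read fluorescence.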

A short description of experiment [6]: p53 small molecule agonists, cell-based qHTS assay with rat liver microsomes (AID 1963578). An outline of the steps: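 Metabolic activation is supplied by rat liver microsomes with NADPH (each 0.5 mg/mL final). p53RE-bla cells incubate with compound 16 h at 37 C; reporter activity is measured by LiveBLAzer fluorescence.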
Experiment [7] is described as follows: p53 small molecule agonists, cell-based qHTS assay with human liver microsomes: qHTS cell viability counter screen (AID 1963579). Also: nearly all actives have a fitted effect of over 45% in size. An outline of the steps: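 After the 460/530 nm beta-lactamase read, CellTiter-Glo was added to the same wells and luminescence measured after 30 min at room temperature, giving viability of p53RE-bla cells treated 16 h with compounds plus microsomes and NADPH.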

Experiment [8] in a line: p53 small molecule agonists, cell-based qHTS assay: qHTS cell viability counter screen (AID 1963581). Also: nearly all actives have a fitted effect of over 45% in size. An outline of the steps: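 Multiplexed with the reporter read, a CellTiter-Glo step (30 min, room temperature) gauges ATP-based viability of HCT-116 p53RE-bla cells after 16 h compound incubation at 37 C.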
(qHTS replaces the single test concentration by a dilution series.)

The nature of experiment [9]: p53 small molecule agonists, cell-based qHTS assay (AID 1963582; active = well fitted activation curve with a large enough effect in the signal ratio in the repeat runs, not every such curve was filed as active; the % refers to the signal ratio). An outline of the steps:
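Beta-lactamase reporter cells (p53RE-bla) treated with compounds for 16 h at 37 C; FRET substrate, 2 h, room temperature; fluorescence intensity.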

Experiment [10] addresses 5-hydroxytryptamine receptor 2A (Homo sapiens) (UniProt P28223). As to the kind of experiment: 5-hydroxytryptamine receptor 2A (HTR2A) small molecule antagonists, cell-based qHTS assay (AID 1963586). Also: nearly all actives have a fitted effect of over 45% in size. Also: potency is read from the fitted curve at half-maximal effect. An outline of the steps: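 CHO cells stably expressing human HTR2A were plated for 18 h at 37 C, then loaded with calcium dye for 1 h. Compounds were preincubated 5 min at room temperature before DOI (4 nM solution) was added. Kinetic fluorescence was read for 3 min.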

The target is the same in experiment [11]. Put plainly: 5-hydroxytryptamine receptor 2A (HTR2A) small molecule agonists, cell-based qHTS assay (AID 1963587). Also: nearly all actives have a fitted effect of over 30% in size. Also: potency is read from the fitted curve at half-maximal effect. An outline of the steps: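 CHO cells stably expressing human HTR2A, plated 18 h, loaded with calcium dye 1 h at 37 C. Agonist mode: compounds added and intracellular calcium fluorescence recorded kinetically for 2 min at 1 sec intervals.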
In experiment [12] the target is Muscarinic acetylcholine receptor M1 (Homo sapiens) (UniProt P11229). Put plainly: Cholinergic receptor muscarinic 1 (CHRM1) small molecule antagonists, cell-based qHTS assay (AID 1963588). Also: nearly all actives have a fitted effect of over 40% in size. Also: potency is read from the fitted curve at half-maximal effect. An outline of the steps: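 Compounds were tested at 15 concentrations in three independent runs. Dye-loaded CHRM1-CHO cells were exposed 5 min at room temperature before stimulation by acetylcholine added at 50nM. Intracellular calcium was read kinetically on FDSS for 3 min.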
Chain of Muscarinic acetylcholine receptor M1 (Homo sapiens) (P11229 whole entry, looked up): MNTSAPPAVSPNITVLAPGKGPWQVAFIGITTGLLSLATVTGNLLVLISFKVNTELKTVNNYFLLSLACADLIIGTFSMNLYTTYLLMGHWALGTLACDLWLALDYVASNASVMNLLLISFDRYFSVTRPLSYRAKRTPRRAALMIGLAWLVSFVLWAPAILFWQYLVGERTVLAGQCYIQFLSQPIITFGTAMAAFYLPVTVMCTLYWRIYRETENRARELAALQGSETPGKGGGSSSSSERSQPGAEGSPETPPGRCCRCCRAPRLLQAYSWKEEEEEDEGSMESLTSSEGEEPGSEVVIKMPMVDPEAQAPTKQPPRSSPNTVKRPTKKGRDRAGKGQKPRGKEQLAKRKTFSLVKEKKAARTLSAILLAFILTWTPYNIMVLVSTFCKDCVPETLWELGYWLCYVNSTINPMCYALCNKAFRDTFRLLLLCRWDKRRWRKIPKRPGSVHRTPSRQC

The target is the same in experiment [13]. As to the kind of experiment: Cholinergic receptor muscarinic 1 (CHRM1) small molecule agonists, cell-based qHTS assay (AID 1963589). Also: nearly all actives have a fitted effect of over 35% in size. An outline of the steps: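 qHTS, 15-point titration, 3 independent runs: compounds pin-transferred onto dye-loaded CHRM1-CHO cells (human M1), calcium fluorescence followed every second to detect agonism.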
Experiment [14] in a line: cAMP Responsive Elements (CRE) small molecule agonists, cell-based qHTS assay (AID 1963590). An outline of the steps:
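Quantitative HTS for CRE agonists: HEK 293T CRE-bla cells, overnight plating, 3 h compound incubation at 37 C/5% CO2, then 2 h room-temperature LiveBLAzer B/G FRET substrate loading.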

For experiment [15], the target named is Beta-2 adrenergic receptor (Homo sapiens) (UniProt P07550). Put plainly: Adrenergic beta2 receptor (ADRB2) small molecule antagonists, cell-based qHTS assay (AID 1963592). Also: series mostly up to about 92 µM; nearly all actives have a fitted effect of over 50% in size. An outline of the steps: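 Assay format: CHO-ADRB2 cells, 18-20hr seeding at 37C/5% CO2, then compound plus 1nM isoproterenol agonist mix for 0.5hr RT. Homogeneous time-resolved fluorescence cAMP detection after 1hr, expressed as 665/615 nm ratio.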
Chain of Beta-2 adrenergic receptor (Homo sapiens) (P07550 whole entry, looked up): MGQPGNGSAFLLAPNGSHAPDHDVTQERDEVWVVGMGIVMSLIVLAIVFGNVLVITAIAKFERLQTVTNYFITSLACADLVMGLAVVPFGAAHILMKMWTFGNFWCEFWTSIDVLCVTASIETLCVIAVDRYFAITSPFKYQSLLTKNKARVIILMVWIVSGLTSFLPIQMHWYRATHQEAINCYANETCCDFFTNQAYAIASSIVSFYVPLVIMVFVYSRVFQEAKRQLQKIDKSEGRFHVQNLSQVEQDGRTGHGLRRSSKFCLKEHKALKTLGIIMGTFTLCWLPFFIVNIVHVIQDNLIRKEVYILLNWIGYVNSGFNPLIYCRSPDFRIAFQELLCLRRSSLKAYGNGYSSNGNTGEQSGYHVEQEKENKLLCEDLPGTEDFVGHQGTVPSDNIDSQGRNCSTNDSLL

Experiment [16] has as its target D(2) dopamine receptor (Homo sapiens) (UniProt P14416). Put plainly: Dopamine D2 receptor (DRD2) small molecule agonists, cell-based qHTS assay (AID 1963594). Also: nearly all actives have a fitted effect of over 35% in size. An outline of the steps:
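HEK293 cells stably expressing human DRD2, pre-treated with PDE inhibitor Ro20-1724 (0.1 mM final) and compound 10 min at room temperature, then stimulated with NKH477 (200nM […]) for 30 min. cAMP read by HTRF (665/620 nm).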

Experiment [17] has the same target. Put plainly: Dopamine D2 receptor (DRD2) small molecule antagonists, cell-based qHTS assay (AID 1963595; active = well fitted inhibition curve with a large enough effect in the signal ratio in the repeat runs, with a control signal flat; the % refers to the signal ratio). An outline of the steps: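 Antagonist mode in DRD2-HEK293 cells: after compound addition with 0.1 mM Ro20-1724, cells received quinpirole (12 nM) and NKH477 (200 nM) for 30 min at room temperature; HTRF cAMP read after 1 h detection.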
Experiment [18] in a line: p53 small molecule agonists, cell-based qHTS assay with rat liver microsomes: qHTS cell viability counter screen (AID 1963580). Also: nearly all actives have a fitted effect of over 45% in size. An outline of the steps: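 After the beta-lactamase ratio was read, CellTiter-Glo was added to the same wells and luminescence measured at 30 min; cells had been treated 16 h at 37 C with compounds, rat liver microsomes and NADPH (0.5 mg/mL final each).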

A short description of experiment [19]: cAMP Responsive Elements (CRE) small molecule antagonists, cell-based qHTS assay (AID 1963591; active = well fitted inhibition curve with a large enough effect in the signal ratio in the repeat runs, not every such curve was filed as active; the % refers to the signal ratio). An outline of the steps: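 Fluorescence intensity from cleaved LiveBLAzer B/G substrate (2 h, room temperature) quantified CRE-bla activity in HEK 293T cells exposed 3 h to compound with 0.25 uM final NKH477.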

A number with no mark means an inactive call. Inconclusive results are not listed. Calls of active or inactive are those of the source. Unless noted, calls follow the shape of the full dose curve.
% is scaled to controls: 0 for no effect and ±100 for the full control effect.

Chain of 5-hydroxytryptamine receptor 2A (Homo sapiens) (P28223 whole entry, looked up): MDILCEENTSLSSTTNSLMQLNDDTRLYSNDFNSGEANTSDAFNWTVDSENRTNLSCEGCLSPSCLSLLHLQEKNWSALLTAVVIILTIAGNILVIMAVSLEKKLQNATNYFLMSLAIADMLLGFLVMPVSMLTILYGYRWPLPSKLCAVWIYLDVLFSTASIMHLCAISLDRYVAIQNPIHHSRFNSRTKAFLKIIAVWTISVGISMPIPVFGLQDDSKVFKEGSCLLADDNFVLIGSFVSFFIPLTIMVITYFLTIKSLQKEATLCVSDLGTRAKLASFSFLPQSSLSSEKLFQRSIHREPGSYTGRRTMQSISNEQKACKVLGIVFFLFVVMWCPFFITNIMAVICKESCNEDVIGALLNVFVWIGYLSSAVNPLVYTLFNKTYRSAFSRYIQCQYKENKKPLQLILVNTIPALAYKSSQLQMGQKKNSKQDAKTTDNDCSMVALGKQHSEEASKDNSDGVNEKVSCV
Chain of D(2) dopamine receptor (Homo sapiens) (P14416 whole entry, looked up): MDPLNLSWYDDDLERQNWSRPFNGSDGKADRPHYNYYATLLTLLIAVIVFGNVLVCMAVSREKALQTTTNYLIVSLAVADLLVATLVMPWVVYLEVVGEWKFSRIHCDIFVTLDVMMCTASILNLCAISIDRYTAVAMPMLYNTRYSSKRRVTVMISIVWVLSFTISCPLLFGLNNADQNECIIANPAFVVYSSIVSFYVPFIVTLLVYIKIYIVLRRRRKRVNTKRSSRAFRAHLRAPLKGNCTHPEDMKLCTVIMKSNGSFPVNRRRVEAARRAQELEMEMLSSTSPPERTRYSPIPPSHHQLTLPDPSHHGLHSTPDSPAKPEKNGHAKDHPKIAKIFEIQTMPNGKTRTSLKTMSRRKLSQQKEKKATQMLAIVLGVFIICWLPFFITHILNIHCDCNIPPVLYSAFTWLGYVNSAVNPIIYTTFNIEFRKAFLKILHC
Chain of KiSS-1 receptor (Homo sapiens) (Q969F8 whole entry, looked up): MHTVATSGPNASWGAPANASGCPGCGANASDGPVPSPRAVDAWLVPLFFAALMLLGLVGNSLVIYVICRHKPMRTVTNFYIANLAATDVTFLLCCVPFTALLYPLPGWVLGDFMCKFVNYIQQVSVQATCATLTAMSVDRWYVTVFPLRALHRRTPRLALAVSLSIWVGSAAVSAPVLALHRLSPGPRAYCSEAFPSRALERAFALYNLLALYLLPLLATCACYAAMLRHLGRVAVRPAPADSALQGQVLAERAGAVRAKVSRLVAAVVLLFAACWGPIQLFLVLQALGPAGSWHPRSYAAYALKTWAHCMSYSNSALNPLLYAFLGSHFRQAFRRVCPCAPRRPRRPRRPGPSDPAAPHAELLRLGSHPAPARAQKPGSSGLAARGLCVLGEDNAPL

For `O=C(O)COCC(=O)O`, the Potency entry in experiment [1], in [2], in experiment [3], in experiment [5], in experiment [6] and in experiment [7] was “inactive” each time. In addition, the Potency result in experiment [8], in experiment [9], in experiment [10], in [11], in [12] and in experiment [13] was “inactive” throughout. In addition, the Potency entry in experiment [14], in experiment [15], in experiment [16] and in experiment [17] was “inactive” throughout. Besides, in [4], the outcome was inactive.

`N=C(N)c1ccc(OCCCOc2ccc(C(=N)N)cc2)cc1`: the Potency result in experiment [1], in experiment [2], in experiment [3], in experiment [5], in [6] and in [7] was “inactive” each time. The Potency entry in [18], in experiment [8], in [10], in experiment [11], in experiment [12] and in experiment [13] was “inactive” throughout. For the same compound, the Potency result in [14], in experiment [19], in [15], in experiment [16] and in [17] was “inactive” throughout. Moreover, the result in experiment [4] was inactive.

Turning to `CCCCCCCCCCCCS(=O)(=O)Cl`, the activity change, negative = cytotoxicity in experiment [1] was -5.52% [at 19 µM]; in experiment [7], 0.65% [at 13.5 µM]; in [8], -1.69% [at 13.5 µM]. The activity, positive = activation in [2] was -14% [at 19 µM]. Further, the activity change in [3] is 1.68% [at 11.8 µM, active compounds read high]. For the same compound, the activation in experiment [4] is 0.356% [at 15.8 µM]; in [5], 0.955% [at 13.5 µM]; in [6], -3.11% [at 13.6 µM]; in [9], -3.88% [at 13.5 µM]; in experiment [11], 18.9% [at 15.9 µM]; in experiment [13] it was 0.179% [at 15.8 µM]. Also, the activation in [14] is 1.16% [at 19 µM]; in experiment [16], 0.808% [at 19 µM]. The activity, negative = inhibition in experiment [10] is 6.87% [at 12.7 µM]; in experiment [12], 0.609% [at 12.6 µM]. In addition, the activity change, negative = inhibition in experiment [19] is -6.5% [at 18.9 µM]; in [15], -6.85% [at 19 µM]; in experiment [17], -2.33% [at 18.9 µM].

Consider `ClC(Cl)(Br)Br`, for which the Potency entry in [1], in experiment [2], in [3], in [5], in [6] and in [7] was “inactive” each time. Besides, the Potency entry in experiment [18], in experiment [8], in [10], in [11], in experiment [12] and in [14] was “inactive” throughout. Further, the Potency result in experiment [15], in [16] and in [17] was “inactive” each time. In experiment [4], the result was inactive.

Regarding `CN1CCN(c2c(F)cc3c(=O)c(C(=O)O)cn4c3c2SCC4)CC1`, the Potency entry in experiment [1], in experiment [2], in experiment [3], in experiment [5], in [6] and in experiment [7] was “inactive” in each case. The Potency entry in experiment [18], in [11], in experiment [12], in experiment [13] and in experiment [17] was “inactive” throughout. Also, in experiment [4], the result was inactive.

Take `CCCCCCCCCCCCCCNCCO`: the Potency in [1] was 26.6 µM (active); in experiment [2], 13.3 µM (active); in experiment [11], 23.9 µM (active). The Potency entry in experiment [3], in experiment [5], in experiment [6], in experiment [7], in [18] and in [9] was “inactive” throughout. Also, the Potency result in experiment [12], in experiment [13], in experiment [14], in [19], in experiment [15] and in experiment [17] was “inactive” throughout. The outcome in experiment [4] was inactive.

For the compound `CC(C)Nc1nc(N)nc(Cl)n1`, the Potency entry in [1], in experiment [2], in [3], in experiment [5], in experiment [6] and in experiment [7] was “inactive” each time. Further, the Potency result in experiment [18], in experiment [9], in experiment [10], in experiment [11], in [12] and in experiment [14] was “inactive” each time. Moreover, the Potency result in [15], in [16] and in experiment [17] was “inactive” in each case. For the same compound, in experiment [4], the outcome was inactive.

On to `Cc1c(Cl)cccc1Nc1ccccc1C(=O)O`, for which the Potency result in [1], in experiment [2], in [3], in experiment [5], in experiment [6] and in experiment [7] was “inactive” throughout. Besides, the Potency result in experiment [11], in experiment [13], in experiment [15] and in experiment [16] was “inactive” each time. Besides, the outcome in [4] was inactive. In addition, the Potency in experiment [10] was 16.3 µM (active); in [12], 4.6 µM (active).

Source of the values: PubChem BioAssay (Tox21).
